Results: PubChem BioAssay (Tox21)
Inconclusive results are not listed. The source made the active and inactive calls. Unless noted, calls come from the whole dose curve; as a rule, active = well fitted curve in the direction sought with a large enough effect in the repeat runs; inconclusive = weak or mixed curves; inactive = no such curve, though single readings can be large; an effect the other way counts as inactive or inconclusive.

How the values were obtained:
[1] = qHTS assay to identify aromatase inhibitors - cell viability counter screen (AID 743084);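 note: cells stimulated with testosterone during compound exposure; nearly all actives have a fitted effect of over 55% in size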
[2] = molecular target: Aryl hydrocarbon receptor (Homo sapiens) (UniProt P35869); experiment: qHTS assay to identify small molecule that activate the aryl hydrocarbon receptor (AhR) signaling pathway (AID 743085);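 note: HG2L7.5c1 human HepG2 liver cells with stably integrated DRE-driven firefly reporter; series mostly up to about 70 µM; nearly all actives have a fitted effect of over 15% in size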
Outline: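 Reporter assay in engineered HepG2 line HG2L7.5c1, whose plasmid carries twenty dioxin responsive elements upstream of firefly luciferase. Treatment lasted 24 h at 37C; ONE-Glo luminescence gauged induction.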

[3] = qHTS assay to identify small molecule that activate the aryl hydrocarbon receptor (AhR) signaling pathway - cell viability counter screen (AID 743086);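 note: HepG2 liver cells carrying the AhR DRE luciferase reporter; series mostly up to about 70 µM; nearly all actives have a fitted effect of over 45% in size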
Outline: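 HepG2-AhR-luc (HG2L7.5c1) cells, 4000/well, were preincubated 5 h at 37C, exposed to compound in qHTS format for 24 hr at 37C, then given CellTiter-Fluor for 30 min; viability was read as fluorescence in the reporter wells.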

[4] = molecular target: Peroxisome proliferator-activated receptor gamma (Homo sapiens) (UniProt P37231); experiment: qHTS assay to identify small molecule agonists of the peroxisome proliferator-activated receptor gamma (PPARg) signaling pathway (AID 743094; active = well fitted activation curve with a large enough effect in the signal ratio in the repeat runs, not every such curve was filed as active; the % refers to the signal ratio)
Outline: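 Cells from the PPARg UAS-bla HEK293H line are plated and incubated 5 h at 37C. Compounds in DMSO are pinned in and left 17 h at 37C. LiveBLAzer B/G substrate is then added for 1 h at room temperature before fluorescence is measured.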

[5] = molecular target: Peroxisome proliferator-activated receptor gamma (Homo sapiens) (UniProt P37231); experiment: qHTS assay to identify small molecule antagonists of the peroxisome proliferator-activated receptor gamma (PPARg) signaling pathway (AID 743191; calls by dose curve; note: series mostly up to about 63 µM; nearly all actives have a fitted effect of over 30% in size)
Outline: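 GeneBLAzer PPARg UAS-bla HEK293H cells carrying a UAS-driven beta-lactamase reporter were plated at 3000 cells/well, preincubated 5 h at 37C, then given compound for 17 h at 37C; LiveBLAzer B/G FRET substrate was read after 1 h at room temperature.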

[6] = qHTS assay for small molecule agonists of the antioxidant response element (ARE) signaling pathway (AID 743202; active = well fitted activation curve with a large enough effect in the signal ratio in the repeat runs, not every such curve was filed as active; the % refers to the signal ratio)
Outline: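 Following a 16 h, 37 C exposure of reporter HepG2 cells (ARE-driven beta-lactamase, 2,000 cells/well) to compounds, FRET substrate was applied for 2 h at room temperature and fluorescence intensity recorded.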

[7] = qHTS assay for small molecule agonists of the antioxidant response element (ARE) signaling pathway - cell viability counter screen (AID 743203; calls by dose curve; note: nearly all actives have a fitted effect of over 55% in size)
Outline: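 Cytotoxicity was tested in parallel with the ARE reporter screen. ARE-bla HepG2 cells were exposed to compounds for 16 hrs, and viability was taken from CellTiter-Glo luminescence.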

[8] = qHTS assay for small molecule activators of the heat shock response signaling pathway - cell viability counter screen (AID 743209); note: nearly all actives have a fitted effect of over 50% in size
Outline: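 Cytotoxicity counter screen run in parallel with the HSE beta-lactamase reporter, using the same wells. HeLa HSE-bla cells received compound for 5 h at 37 C; ATP-based CellTiter-Glo luminescence was measured after 30 min at room temperature.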

[9] = qHTS assay for small molecule activators of the heat shock response signaling pathway (AID 743210; active = well fitted activation curve with a large enough effect in the signal ratio in the repeat runs, with a control signal flat, not every such curve was filed as active; the % refers to the signal ratio; note: series mostly up to about 63 µM)
Outline: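 Heat shock element–beta-lactamase HeLa reporter cells; qHTS with compounds for 5 h at 37 C; detection by FRET substrate fluorescence after 2.5 h at RT.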

[10] = qHTS assay to identify small molecule agonists of the peroxisome proliferator-activated receptor delta (PPARd) signaling pathway - cell viability counter screen (AID 743211); note: nearly all actives have a fitted effect of over 55% in size
Outline: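 Multiplexed format: after the 2 h room-temperature LiveBLAzer B/G FRET step, CellTiter-Glo was added to the same wells. Luminescence after 30 min gave cell viability; compound exposure was 17 h at 37C.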

[11] = molecular target: Peroxisome proliferator-activated receptor delta (Homo sapiens) (UniProt Q03181); experiment: qHTS assay to identify small molecule agonists of the peroxisome proliferator-activated receptor delta (PPARd) signaling pathway (AID 743212; calls by dose curve)
Outline: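 Beta-lactamase reporter read by fluorescence (LiveBLAzer B/G FRET, 2 h, room temperature). Test agents, in DMSO, incubated at 37 C with PPARd-bla HEK293H cells.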

[12] = qHTS assay to identify small molecule antagonists of the peroxisome proliferator-activated receptor delta (PPARd) signaling pathway - cell viability counter screen (AID 743213); note: nearly all actives have a fitted effect of over 50% in size
Outline: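 Cytotoxicity counter screen: CellTiter-Glo luminescence read 30 min after addition, in the same wells as the reporter assay. There, PPARd UAS-bla HEK293H cells (3000/well) were treated 17 h at 37 C with compound and 300 nM L165041.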

[13] = molecular target: Peroxisome proliferator-activated receptor delta (Homo sapiens) (UniProt Q03181); experiment: qHTS assay to identify small molecule antagonists of the peroxisome proliferator-activated receptor delta (PPARd) signaling pathway (AID 743215; active = well fitted inhibition curve with a large enough effect in the signal ratio in the repeat runs, not every such curve was filed as active; the % refers to the signal ratio;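 note: cells stimulated with agonist L165041 at 300 nM final during compound exposure; series mostly up to about 62 µM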)
Outline: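 Cells: HEK293H with a UAS-driven beta-lactamase reporter responsive to PPARd. Compounds were co-added with L165041 (300 nM, final) and incubated 17 h at 37 C before a 2 h room-temperature FRET substrate step and fluorescence reading.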

[14] = qHTS assay to identify small molecule agonists of the farnesoid-X-receptor (FXR) signaling pathway - cell viability counter screen (AID 743218); note: nearly all actives have a fitted effect of over 45% in size
Outline: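 Cells were seeded, left 5 h at 37 C and 5% CO2, then dosed with compound in DMSO for 16 h. After the beta-lactamase FRET read, CellTiter-Glo was added and luminescence measured 30 min later.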

[15] = qHTS assay to identify small molecule antagonists of the farnesoid-X-receptor (FXR) signaling pathway - cell viability counter screen (AID 743221; active = well fitted cell-killing curve with a large enough effect in the repeat runs, not every such curve was filed as active; note: nearly all actives have a fitted effect of over 50% in size)
Outline: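 CellTiter-Glo, 30 min RT, luminescence; same wells as the LiveBLAzer FRET read. Cells: FXR-UAS-bla HEK 293T. Treatment: compound with chenodeoxycholic acid 50 uM final, 16 h at 37 C.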

[16] = molecular target: Vitamin D3 receptor (Homo sapiens) (UniProt P11473); experiment: qHTS assay to identify small molecule agonists of the vitamin D receptor (VDR) signaling pathway (AID 743222; calls by dose curve)
Outline: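 Cells carrying a VDR-driven beta-lactamase reporter are seeded at 2,000 per well and rested 4 h. Compounds in DMSO are added for 16 h at 37C, and FRET substrate fluorescence is measured after 2 h at room temperature.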

[17] = molecular target: Vitamin D3 receptor (Homo sapiens) (UniProt P11473); experiment: qHTS assay to identify small molecule antagonists of the vitamin D receptor (VDR) signaling pathway (AID 743223; active = well fitted inhibition curve with a large enough effect in the signal ratio in the repeat runs, not every such curve was filed as active; the % refers to the signal ratio)
Outline: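 After VDR-bla cells are plated and left 4 h at 37C, DMSO-dissolved compounds and 3 nM (final) calcitriol agonist are added. Incubation continues 16 h at 37C; FRET beta-lactamase substrate then develops 2 h at room temperature.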

[18] = qHTS assay to identify small molecule antagonists of the peroxisome proliferator-activated receptor gamma (PPARg) signaling pathway - cell viability counter screen (AID 743194); note: nearly all actives have a fitted effect of over 55% in size
Outline: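 PPARg-UAS-bla HEK293H cells were plated, rested 5 h at 37 C, then treated with compounds plus rosiglitazone (50 nM final) for 17 h at 37 C; viability was then read by CellTiter-Glo luminescence after 30 min at room temperature.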

[19] = molecular target: Bile acid receptor (Homo sapiens) (UniProt Q96RI1); experiment: qHTS assay to identify small molecule agonists of the farnesoid-X-receptor (FXR) signaling pathway (AID 743220; active = well fitted activation curve with a large enough effect in the signal ratio in the repeat runs, not every such curve was filed as active; the % refers to the signal ratio)
Outline: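 FXR-UAS-bla HEK 293T cells carrying a UAS-driven beta-lactamase reporter were plated for 5 h at 37C/5% CO2, then exposed to DMSO-dissolved Tox21 10K compounds for 16 h at 37C. A LiveBLAzer B/G FRET substrate was loaded for 2 h at room temperature before fluorescence reading.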
% is set by controls: 0 for no effect and ±100 for the full control effect.

Vitamin D3 receptor (Homo sapiens), sequence (P11473 whole entry, looked up): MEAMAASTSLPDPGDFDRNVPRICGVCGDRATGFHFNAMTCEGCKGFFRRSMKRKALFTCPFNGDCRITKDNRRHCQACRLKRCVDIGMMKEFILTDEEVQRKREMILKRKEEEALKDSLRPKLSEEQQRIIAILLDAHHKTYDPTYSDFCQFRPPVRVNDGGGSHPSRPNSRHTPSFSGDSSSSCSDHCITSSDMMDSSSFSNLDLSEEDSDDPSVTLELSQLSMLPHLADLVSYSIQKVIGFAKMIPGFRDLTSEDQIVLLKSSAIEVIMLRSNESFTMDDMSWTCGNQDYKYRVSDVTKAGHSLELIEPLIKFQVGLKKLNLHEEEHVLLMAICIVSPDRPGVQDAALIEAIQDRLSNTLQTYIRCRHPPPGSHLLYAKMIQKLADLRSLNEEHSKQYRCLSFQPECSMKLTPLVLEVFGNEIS
Peroxisome proliferator-activated receptor delta (Homo sapiens), sequence (Q03181 whole entry, looked up): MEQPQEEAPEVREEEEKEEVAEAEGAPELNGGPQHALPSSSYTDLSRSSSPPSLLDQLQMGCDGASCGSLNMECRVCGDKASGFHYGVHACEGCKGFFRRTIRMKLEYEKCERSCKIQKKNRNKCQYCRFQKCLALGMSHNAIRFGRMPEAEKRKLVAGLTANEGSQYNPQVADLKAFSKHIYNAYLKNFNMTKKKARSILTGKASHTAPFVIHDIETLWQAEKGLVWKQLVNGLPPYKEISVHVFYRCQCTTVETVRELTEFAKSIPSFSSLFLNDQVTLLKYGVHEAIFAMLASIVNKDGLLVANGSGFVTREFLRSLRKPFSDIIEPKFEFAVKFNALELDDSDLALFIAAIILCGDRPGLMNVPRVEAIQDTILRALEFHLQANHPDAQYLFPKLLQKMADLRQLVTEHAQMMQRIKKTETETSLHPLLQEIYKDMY
Aryl hydrocarbon receptor (Homo sapiens), sequence (P35869 whole entry, looked up): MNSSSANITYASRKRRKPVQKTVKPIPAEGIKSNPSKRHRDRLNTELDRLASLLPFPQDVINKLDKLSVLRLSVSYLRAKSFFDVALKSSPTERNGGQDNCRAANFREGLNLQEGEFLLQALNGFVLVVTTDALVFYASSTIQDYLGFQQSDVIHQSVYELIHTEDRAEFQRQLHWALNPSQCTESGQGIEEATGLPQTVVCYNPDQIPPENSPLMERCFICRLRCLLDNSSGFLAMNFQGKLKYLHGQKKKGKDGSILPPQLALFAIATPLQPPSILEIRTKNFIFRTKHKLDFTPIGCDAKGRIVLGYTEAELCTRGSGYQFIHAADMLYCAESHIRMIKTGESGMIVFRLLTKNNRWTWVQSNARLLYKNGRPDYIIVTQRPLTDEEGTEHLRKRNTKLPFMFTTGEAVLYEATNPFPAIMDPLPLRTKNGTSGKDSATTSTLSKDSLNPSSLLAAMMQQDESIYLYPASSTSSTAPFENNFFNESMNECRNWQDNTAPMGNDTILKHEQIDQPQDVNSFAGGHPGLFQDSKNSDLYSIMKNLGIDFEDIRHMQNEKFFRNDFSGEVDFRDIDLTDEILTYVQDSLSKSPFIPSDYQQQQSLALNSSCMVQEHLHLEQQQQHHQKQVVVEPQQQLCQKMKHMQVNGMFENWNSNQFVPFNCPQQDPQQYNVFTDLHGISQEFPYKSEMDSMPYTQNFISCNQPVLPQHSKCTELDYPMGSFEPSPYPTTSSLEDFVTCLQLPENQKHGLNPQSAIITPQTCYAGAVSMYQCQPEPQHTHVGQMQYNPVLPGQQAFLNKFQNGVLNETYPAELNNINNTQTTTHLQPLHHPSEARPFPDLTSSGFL
Peroxisome proliferator-activated receptor gamma (Homo sapiens), sequence (P37231 whole entry, looked up): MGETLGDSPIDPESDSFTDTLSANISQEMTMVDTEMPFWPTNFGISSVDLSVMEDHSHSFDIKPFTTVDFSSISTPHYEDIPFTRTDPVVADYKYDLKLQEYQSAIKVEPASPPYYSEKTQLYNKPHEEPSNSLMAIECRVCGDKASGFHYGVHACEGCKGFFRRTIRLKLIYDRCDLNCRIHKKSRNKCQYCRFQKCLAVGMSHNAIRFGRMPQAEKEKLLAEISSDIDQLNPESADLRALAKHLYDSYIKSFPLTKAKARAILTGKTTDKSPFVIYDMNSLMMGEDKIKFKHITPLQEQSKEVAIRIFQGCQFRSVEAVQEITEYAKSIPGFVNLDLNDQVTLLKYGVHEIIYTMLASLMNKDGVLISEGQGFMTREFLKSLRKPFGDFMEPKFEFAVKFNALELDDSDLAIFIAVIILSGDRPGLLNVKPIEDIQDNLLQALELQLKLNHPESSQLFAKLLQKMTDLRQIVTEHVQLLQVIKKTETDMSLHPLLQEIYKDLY
Bile acid receptor (Homo sapiens), sequence (Q96RI1 whole entry, looked up): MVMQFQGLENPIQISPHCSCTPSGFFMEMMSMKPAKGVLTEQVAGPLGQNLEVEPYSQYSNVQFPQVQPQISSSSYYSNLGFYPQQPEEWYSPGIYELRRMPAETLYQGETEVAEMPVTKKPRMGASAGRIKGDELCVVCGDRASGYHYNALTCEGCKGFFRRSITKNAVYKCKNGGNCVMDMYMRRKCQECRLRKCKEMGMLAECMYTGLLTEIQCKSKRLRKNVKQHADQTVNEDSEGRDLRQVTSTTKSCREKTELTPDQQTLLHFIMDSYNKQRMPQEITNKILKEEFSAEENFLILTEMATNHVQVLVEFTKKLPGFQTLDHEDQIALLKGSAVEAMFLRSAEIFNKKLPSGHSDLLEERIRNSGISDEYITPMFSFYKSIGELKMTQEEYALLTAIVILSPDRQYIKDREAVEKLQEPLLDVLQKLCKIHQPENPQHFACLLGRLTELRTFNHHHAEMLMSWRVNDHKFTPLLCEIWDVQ

O=C(O)CN(CCOCCOCCN(CC(=O)O)CC(=O)O)CC(=O)O
inactive: Potency [1] | Potency [2] | Potency [3] | outcome [4] | ratio activity, negative = inhibition [5] -4.72% [at 0.55 µM] | activation [6] 8.1% [at 0.756 µM] | viability change, negative = cytotoxic [7] 1.75% [at 0.756 µM] | activity change, negative = cytotoxicity [8] -15.4% [at 0.55 µM] | activation [9] 0.198% [at 0.55 µM] | activity change, negative = cytotoxicity [10] 8.22% [at 0.55 µM] | activation [11] -2.28% [at 0.55 µM] | viability change, negative = cytotoxic [12] 5.18% [at 0.575 µM] | ratio activity, negative = inhibition [13] 6.3% [at 0.575 µM] | viability change, negative = cytotoxic [14] -1.35% [at 0.55 µM] | activity change, negative = cytotoxicity [15] -3.69% [at 0.55 µM] | activation [16] 6.34% [at 0.554 µM] | activity change, negative = inhibition [17] 2.94% [at 0.628 µM]

CC1(C)C(O)C(C)(C)C1O (stereo not given)
inactive: Potency [1] | Potency [2] | Potency [3] | outcome [4] | Potency [5] | Potency [6] | Potency [7] | outcome [8] | outcome [9] | Potency [10] | outcome [11] | Potency [12] | Potency [13] | Potency [14] | outcome [16] | outcome [17]

Cc1c(NC(C)C)c(=O)n(-c2ccccc2)n1C
inactive: Potency [1] | Potency [2] | Potency [3] | outcome [4] | Potency [5] | Potency [6] | Potency [7] | outcome [8] | outcome [9] | Potency [10] | outcome [11] | Potency [13] | Potency [15] | outcome [16] | outcome [17]

CCCCCOC(=O)CCCCC
inactive: Potency [1] | Potency [2] | Potency [3] | outcome [4] | outcome [18] | Potency [6] | Potency [7] | outcome [8] | outcome [9] | Potency [10] | outcome [11] | Potency [12] | Potency [13] | Potency [14] | Potency [15] | outcome [16] | outcome [17]

C1CN(CCOCCN2CCOCC2)CCO1
inactive: Potency [1] | Potency [2] | Potency [3] | outcome [4] | Potency [5] | Potency [6] | Potency [7] | outcome [8] | outcome [9] | Potency [10] | outcome [11] | Potency [12] | Potency [14] | Potency [15] | outcome [16] | outcome [17]

CCCc1cc(C(N)=S)ccn1
inactive: Potency [1] | Potency [2] | Potency [3] | outcome [4] | Potency [5] | Potency [6] | Potency [7] | outcome [8] | outcome [9] | Potency [10] | Potency [15]

NS(=O)(=O)c1cc2c(cc1Cl)NC(C1CC3C=CC1C3)NS2(=O)=O (stereo not given)
inactive: Potency [1] | Potency [2] | Potency [3] | outcome [4] | outcome [18] | Potency [6] | Potency [7] | outcome [8] | outcome [9] | Potency [10] | outcome [11] | Potency [13] | Potency [14] | Potency [15] | outcome [16] | outcome [17]

COc1ccccc1OCC(O)CN1CCN(CC(=O)Nc2c(C)cccc2C)CC1 (stereo not given)
inactive: Potency [1] | Potency [2] | Potency [3] | outcome [4] | outcome [18] | Potency [6] | Potency [7] | outcome [8] | outcome [9] | Potency [10] | outcome [11] | Potency [12] | Potency [14] | Potency [15] | outcome [16]

CCOC(=O)CCC(C)=O
inactive: Potency [1] | Potency [2] | Potency [3] | outcome [4] | outcome [18] | Potency [6] | Potency [7] | outcome [8] | outcome [9] | Potency [10] | outcome [11] | Potency [13] | Potency [14] | outcome [19] | Potency [15] | outcome [16] | outcome [17]
